# Values joined by “and” are separate entries in the source; they are usually repeats but may differ in a detail not shown here. Equal entries are not always repeated. This is part of a sample that, as a whole, favours compounds with a hit. Of some 83,000 tested, about 20% had one in any assay.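 Step 1: grow cells in 96-well plates. Step 2: add test compound at a single concentration. Step 3: incubate 48 h. Step 4: record percent growth.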 Active and inactive are the calls of the source. Rule for the calls: active = growth percent below 10; inactive = the rest.
# Legend:
# Test in all cases: NCI-60 one-dose screen, 48 h (100 = growth as untreated, 0 = no growth, -100 = all killed)
# Settings in all cases: 10 µM unless noted
# T-47D breast = test system: T-47D breast
# BT-549 breast = test system: BT-549 breast
# MDA-MB-435 melanoma = test system: MDA-MB-435 melanoma
# SW-620 colon = test system: SW-620 colon
# MCF7 breast = test system: MCF7 breast
# HCT-116 colon = test system: HCT-116 colon
# HCC-2998 colon = test system: HCC-2998 colon
# KM12 colon = test system: KM12 colon
Compound,growth (T-47D breast),growth (BT-549 breast),growth (MDA-MB-435 melanoma),growth (SW-620 colon),growth (MCF7 breast),growth (HCT-116 colon),growth (HCC-2998 colon),growth (KM12 colon)
Cn1c(SSc2ccc(-c3cccnc3)n2C)ccc1-c1cccnc1,83.3% (inactive) and 121% (inactive),107% (inactive) and 105% (inactive),92.8% (inactive) and 82% (inactive),62.8% (inactive) and 11.1% (inactive),76.4% (inactive) and 117% (inactive),82.3% (inactive) and 99.2% (inactive),112% (inactive) and 102% (inactive),98.5% (inactive) and 95.5% (inactive)
CCN(CC)CCCC(C)Nc1ccnc2cc(Oc3ccccc3)ccc12 (configuration not stated),28.8% (inactive) and 83.9% (inactive),62.9% (inactive) and 86% (inactive),2.5% (active) and 24.4% (inactive),55.8% (inactive) and 79.4% (inactive),55.3% (inactive) and 82.7% (inactive),32% (inactive) and 54.9% (inactive),90.9% (inactive) and 77.7% (inactive),78.5% (inactive) and 87.2% (inactive)
COc1cc2nc(N3CCN(C(=O)C4COc5ccccc5O4)CC3)nc(N)c2cc1OC (configuration not stated),91.2% (inactive) and 93.6% (inactive) and 96% (inactive),86.9% (inactive) and 96.6% (inactive) and 105% (inactive),96.5% (inactive) and 90.2% (inactive) and 92.2% (inactive),92% (inactive) and 97.7% (inactive) and 109% (inactive),91.7% (inactive) and 95.2% (inactive) and 101% (inactive),105% (inactive) and 79.8% (inactive) and 104% (inactive),102% (inactive) and 105% (inactive) and 108% (inactive),103% (inactive) and 99.6% (inactive) and 102% (inactive)
CCN(CC)CCCC(C)Nc1cnc(C(=O)Nc2cc(F)cc3cccnc23)cn1 (configuration not stated),14.3% (inactive) and -49.5% (active),77.4% (inactive) and -40.1% (active),25.5% (inactive) and 3.24% (active),24.3% (inactive) and -78.8% (active),2.31% (active) and -37.5% (active),9.52% (active) and -66.7% (active),66.7% (inactive) and 14.1% (inactive),75.3% (inactive) and -92.3% (active)
CCCCCN(CCCCC)CC(O)c1cc2c(c3ccccc13)CCCC2 (configuration not stated),51.1% (inactive) and 54.1% (inactive),88.8% (inactive) and 59.8% (inactive),83.4% (inactive) and 69.8% (inactive),28.9% (inactive) and 30.4% (inactive),44.8% (inactive) and 23.5% (inactive),20.2% (inactive) and 17.9% (inactive),13.1% (inactive),50.5% (inactive) and 35.3% (inactive)
CN(C)c1ccc(C(=C2C=CC(=[N+](C)C)C=C2)c2ccccc2Cl)cc1,-33.3% (active) and -72.6% (active),-35.9% (active) and 1.51% (active),-40.9% (active) and -29% (active),-75.8% (active) and -78.1% (active),-9.73% (active) and -58.7% (active),-66.7% (active) and -99.5% (active),-92.3% (active) and -98.8% (active),-94.6% (active) and -87.2% (active)
COC(=O)/C=C/c1cc(O)c2c(c1)C(C(=O)OC)C(c1ccc(O)c(O)c1)O2 (configuration not stated),84.7% (inactive) and 84.1% (inactive),-2.3% (active) and -1.89% (active),-37.6% (active) and -26% (active),19.4% (inactive) and 29.6% (inactive),15.1% (inactive) and 13.7% (inactive),8.03% (active) and 7.89% (active),27.8% (inactive) and 29.9% (inactive),11.9% (inactive) and 11.7% (inactive)
CC1=C(/C=C/C(C)=C/C=C/C(C)=C/C(=O)O)C(C)(C)CCC1,63.4% (inactive) and 86.2% (inactive) and 77.1% (inactive),100% (inactive) and 84.9% (inactive) and 99.2% (inactive),92.3% (inactive) and 90.7% (inactive) and 107% (inactive),111% (inactive) and 106% (inactive) and 116% (inactive),68.6% (inactive) and 67.4% (inactive) and 73.2% (inactive),83% (inactive) and 98.7% (inactive) and 89.6% (inactive),108% (inactive) and 111% (inactive) and 105% (inactive),94.7% (inactive) and 105% (inactive) and 102% (inactive)
CNc1cc(-c2cccc(OC(F)(F)F)c2)nc2ccc(N3CCCC3)cc12,-40.3% (active) and -55% (active) and -40.4% (active),-81.3% (active) and 74.1% (inactive) and 76.4% (inactive),35.8% (inactive) and -86.4% (active) and -70.6% (active),5.95% (active) and -18.2% (active) and 0.371% (active),3.84% (active) and -19.7% (active) and 0.755% (active),-76% (active) and -90.3% (active) and -76.6% (active),25.9% (inactive) and -53.7% (active) and -32.7% (active),12.5% (inactive) and -3.68% (active) and 1.48% (active)
O=C(O)CN(CCN(CC(=O)O)CC(=O)O)CCN(CC(=O)O)CC(=O)O,9.23% (active) and 101% (inactive),-10.9% (active) and 92.1% (inactive),17.1% (inactive) and 101% (inactive),10.5% (inactive) and 109% (inactive),18% (inactive) and 85.5% (inactive) and 101% (inactive),3.66% (active) and 91.9% (inactive) and 100% (inactive),15.8% (inactive) and 105% (inactive) and 110% (inactive),15.9% (inactive) and 112% (inactive) and 108% (inactive)
CNc1ccc2nc3ccc(=[N+](C)C)cc-3sc2c1,-12.4% (active) and -16.3% (active),49.1% (inactive),-63.5% (active) and -47% (active),0.782% (active) and 2.58% (active),-65.8% (active) and -27.2% (active),-8.61% (active) and -49.3% (active),31.5% (inactive) and 33.6% (inactive),18.2% (inactive) and 14.2% (inactive)
CC(C)(O)Cn1cc(-c2ccc3nc(OC4CC4)ccc3c2)c2c(N)ncnc21,47.6% (inactive) and 5.84% (active),84.7% (inactive) and 66.4% (inactive),93.7% (inactive) and 61% (inactive),97.4% (inactive) and 63.8% (inactive),69.6% (inactive) and 39.6% (inactive),70.3% (inactive) and 52.4% (inactive),99.7% (inactive) and 89.4% (inactive),84.1% (inactive) and 56.8% (inactive)
COc1ccc2c(=O)cc(-c3ccccc3)[nH]c2c1,50.7% (inactive) and 57.1% (inactive),48.6% (inactive) and 45.1% (inactive),-46.6% (active) and -12% (active),23.1% (inactive) and 33.3% (inactive),18.2% (inactive) and 14.8% (inactive),16.7% (inactive) and 8.27% (active),17.4% (inactive) and 2.14% (active),14.1% (inactive) and 8% (active)
CC[N+](CC)(CC(=O)Nc1c(C)cccc1C)Cc1ccccc1,86.9% (inactive) and 95.1% (inactive),63.8% (inactive) and 106% (inactive),94.7% (inactive) and 99.3% (inactive),90.1% (inactive) and 97.1% (inactive),95.7% (inactive) and 99.8% (inactive),97.3% (inactive) and 100% (inactive),102% (inactive),101% (inactive) and 88.9% (inactive)
